From PubChem BioAssay (NCATS) come the findings set out here.

Each structure is given as a SMILES string.

A short description of the experiment: qHTS profiling of the MIPE4 collection as inhibitors of Plasmodium falciparum (HB3) proliferation (AID 743347).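 Further: plate controls were DMSO vehicle wells for no effect and artemisinin wells for full effect.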 As to conditions: P. falciparum HB3 in erythrocytes, SYBR Green DNA, 72 h; at 28.5 µM (top of the series) unless noted. An outline of the steps: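 Erythrocytes infected with P. falciparum (0.3% parasitemia, 2.5% hematocrit) incubated with compounds 72 h at 37 C, 5% CO2. Lysis with saponin/Triton buffer containing SYBR Green I, overnight at room temperature in the dark; DNA fluorescence (485/535 nm) normalised to 0.29 uM artemisinin and DMSO.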
In general terms: qHTS replaces the single test concentration by a dilution series.
In turn, `CNCC(O)c1ccc(O)cc1` (stereo not drawn) returned a growth, % of control of 53.7%.
The value for `CC(O)(CS(=O)(=O)c1ccc(F)cc1)C(=O)Nc1ccc(C#N)c(C(F)(F)F)c1` (stereo not drawn) was 81.9%; that for `CN(C)CCN(C)CCc1ccc(Cl)c(Cl)c1` was 72.7%.
The same measure for `Cn1cc(C2=C(c3cn(C4CCN(Cc5ccccn5)CC4)c4ccccc34)C(=O)NC2=O)c2ccccc21`: 6.8%; for `CC1=C2C[C@@H]3[C@@H](CC=C4C[C@@H](O)CC[C@@]43C)[C@@H]2CC[C@]12O[C@H]1C[C@H](C)CN[C@H]1[C@H]2C`: 71.2%.
The same measure for `O=C(O)C(=O)c1cn(Cc2ccccc2)c2ccc(-c3ccc(OC(F)(F)F)cc3)cc12`: 506%.
In turn, `C[C@@H]1[C@@H](C(=O)C[C@H]2O[C@@H]3O[C@]4(C)CC[C@@H]5[C@H](C)CC[C@@H]([C@H]2C)[C@@]35OO4)O[C@@H]2O[C@]3(C)CC[C@H]4[C@H](C)CC[C@@H]1[C@@]24OO3` returned a growth, % of control of 29.5%.
`CNC(=O)N1N=C(c2ccc(N)cc2)c2cc3c(cc2CC1C)OCO3` (stereo not drawn): the growth, % of control stood at 248%.
Take `Cc1cc(SCc2sc(-c3ccc(C(F)(F)F)c(F)c3)nc2C)ccc1OCC(=O)O`: the growth, % of control was 87.4%.
The same measure for `CNC(=O)c1ccc(N2C(=S)N(c3ccc(C#N)c(C(F)(F)F)c3)C(=O)C23CCC3)cc1F`: 69.7%; for `C[C@@H]1O[C@@H](O[C@H]2C[C@@H](O)[C@]3(CO)[C@H]4[C@H](O)C[C@]5(C)[C@@H](C6=CC(=O)OC6)CC[C@]5(O)[C@@H]4CC[C@]3(O)C2)[C@H](O)[C@H](O)[C@H]1O`: 101%.
The same measure for `Cc1sc2c(c1C)C(c1ccc(Cl)cc1)=N[C@@H](CC(=O)OC(C)(C)C)c1nnc(C)n1-2`: 12.7%.
The value for `COC1(CS(=O)c2ccccc2)CCN(CCc2c[nH]c3ccc(F)cc23)CC1` (stereo not drawn) was 35.7%; that for `C[C@@H]1[C@@H](CC(C[C@H]2O[C@@H]3O[C@]4(C)CC[C@@H]5[C@H](C)CC[C@@H]([C@H]2C)[C@@]35OO4)C[S+](=O)([O-])c2ccc(COC(=O)N(C)C)cc2)O[C@@H]2O[C@]3(C)CC[C@H]4[C@H](C)CC[C@@H]1[C@@]24OO3` (stereo partly drawn) was 20.9%.
`CCCC(C)(COC(N)=O)COC(=O)NC(C)C` (stereo not drawn) registered a growth, % of control of 100%.
The same measure for `C=C(C)[C@H]1Cc2c(ccc3c2O[C@@H]2COc4cc(OC)c(OC)cc4[C@@H]2C3=O)O1`: 90.3%; for `Cn1c(CCCC(=O)O)nc2cc(N(CCCl)CCCl)ccc21`: 104%.
The same measure for `COc1ccc(C(=O)c2c(C)n(CCN3CCOCC3)c3ccccc23)cc1`: 93.4%.
